Assay [1] deals with Rap guanine nucleotide exchange factor 3 (Homo sapiens) (UniProt O95398). Put plainly: Confirmatory qHTS for antagonist of cAMP-regulated guanine nucleotide exchange factor 3 (EPAC1) (AID 1645880). Also: nearly all actives have a fitted effect of over 55% in size. Also: potency is read from the fitted curve at half-maximal effect. The method in brief:
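Released BODIPY-GDP fluoresces less than Rap1-bound BODIPY-GDP; the signal is followed at 480/540 nm at 5-min intervals over 30 min, after 5 min at room temperature. Reactions contain 100 nM EPAC1, 250 nM RAP1B-BODIPY-GDP and 50 uM GDP; results are normalized to ATA and DMSO.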

Assay [2] has the same target. Put plainly: Confirmatory qHTS for agonist of cAMP-regulated guanine nucleotide exchange factor 3 (EPAC1) (AID 1645881).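 Also: EPAC1 catalysed release of BODIPY-GDP from Rap1B seen as fluorescence loss; 100% = effect of cAMP agonist control; nearly all actives have a fitted effect of over 75% in size.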
Assay [3] concerns the target Rap guanine nucleotide exchange factor 4 (Homo sapiens) (UniProt Q8WZA2). Description: Confirmatory qHTS for agonist of cAMP-regulated guanine nucleotide exchange factor 4 (EPAC2) (AID 1645884).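 Also: nucleotide exchange releases bodipy-GDP from Rap1 and this lowers its fluorescence; % is scaled to controls: 0 for no effect and ±100 for the full control effect; nearly all actives have a fitted effect of over 65% in size.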
Assay [4] shares this target. Put plainly: Confirmatory qHTS for antagonist of cAMP-regulated guanine nucleotide exchange factor 4 (EPAC2) (AID 1645885). Also: nearly all actives have a fitted effect of over 25% in size. As to activity change, negative = inhibition: % is scaled to controls: 0 for no effect and ±100 for the full control effect.
For assay [5], the target named is Rap guanine nucleotide exchange factor 3 (Homo sapiens) (UniProt O95398). Put plainly: Counterscreen qHTS for antagonist of cAMP-regulated guanine nucleotide exchange factor 3 (EPAC1) (AID 1645888). Also: % of control where 0% means no effect. The method in brief:
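Rap1B–BODIPY-GDP (250 nM) with 50 uM GDP; compounds pin-transferred to 9.74 nM–152 uM final (activator) or from 7.32 nM upwards (inhibitor). Fluorescence Ex/Em 480/540 nm read at 5 and 30 min, then after adding cAMP or buffer, at room temperature.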

Results filed as inconclusive are left out. Unmarked numbers belong to inactive results. Active and inactive are the calls of the source. Calls follow the shape of the dose curve; as a rule, active = well fitted curve in the direction sought with a large enough effect; inconclusive = small, poorly fitted or top-dose-only effect, or another doubt; inactive = no such curve, though single readings can be large; an effect the other way counts as inactive or inconclusive.

Rap guanine nucleotide exchange factor 4 (Homo sapiens), sequence (Q8WZA2 whole entry, looked up): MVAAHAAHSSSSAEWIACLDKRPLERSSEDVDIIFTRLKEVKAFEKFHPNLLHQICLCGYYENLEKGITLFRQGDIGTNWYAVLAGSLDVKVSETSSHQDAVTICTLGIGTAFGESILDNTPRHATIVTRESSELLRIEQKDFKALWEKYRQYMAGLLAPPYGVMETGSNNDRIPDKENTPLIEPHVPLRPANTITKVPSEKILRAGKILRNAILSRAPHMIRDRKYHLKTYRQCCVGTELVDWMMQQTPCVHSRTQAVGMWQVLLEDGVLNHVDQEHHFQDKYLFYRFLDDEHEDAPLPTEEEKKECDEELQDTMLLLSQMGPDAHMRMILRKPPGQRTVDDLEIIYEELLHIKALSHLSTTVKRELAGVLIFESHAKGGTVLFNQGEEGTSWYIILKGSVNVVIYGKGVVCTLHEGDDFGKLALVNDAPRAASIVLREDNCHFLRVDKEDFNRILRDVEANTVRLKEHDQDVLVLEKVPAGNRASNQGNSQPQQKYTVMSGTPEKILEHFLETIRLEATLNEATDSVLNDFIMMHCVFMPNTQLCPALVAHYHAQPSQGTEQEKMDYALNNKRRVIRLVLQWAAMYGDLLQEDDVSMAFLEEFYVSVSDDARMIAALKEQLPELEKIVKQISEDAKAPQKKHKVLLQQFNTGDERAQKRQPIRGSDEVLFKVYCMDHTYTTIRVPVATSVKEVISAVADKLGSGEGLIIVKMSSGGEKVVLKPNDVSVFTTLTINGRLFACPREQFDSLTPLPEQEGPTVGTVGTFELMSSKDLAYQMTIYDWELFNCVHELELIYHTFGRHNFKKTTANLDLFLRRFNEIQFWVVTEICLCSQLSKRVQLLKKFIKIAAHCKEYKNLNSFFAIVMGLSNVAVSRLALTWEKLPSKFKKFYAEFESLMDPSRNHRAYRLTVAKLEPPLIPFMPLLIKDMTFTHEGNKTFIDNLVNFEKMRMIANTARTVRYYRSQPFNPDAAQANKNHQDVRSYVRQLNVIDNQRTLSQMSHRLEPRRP
Rap guanine nucleotide exchange factor 3 (Homo sapiens), sequence (O95398 whole entry, looked up): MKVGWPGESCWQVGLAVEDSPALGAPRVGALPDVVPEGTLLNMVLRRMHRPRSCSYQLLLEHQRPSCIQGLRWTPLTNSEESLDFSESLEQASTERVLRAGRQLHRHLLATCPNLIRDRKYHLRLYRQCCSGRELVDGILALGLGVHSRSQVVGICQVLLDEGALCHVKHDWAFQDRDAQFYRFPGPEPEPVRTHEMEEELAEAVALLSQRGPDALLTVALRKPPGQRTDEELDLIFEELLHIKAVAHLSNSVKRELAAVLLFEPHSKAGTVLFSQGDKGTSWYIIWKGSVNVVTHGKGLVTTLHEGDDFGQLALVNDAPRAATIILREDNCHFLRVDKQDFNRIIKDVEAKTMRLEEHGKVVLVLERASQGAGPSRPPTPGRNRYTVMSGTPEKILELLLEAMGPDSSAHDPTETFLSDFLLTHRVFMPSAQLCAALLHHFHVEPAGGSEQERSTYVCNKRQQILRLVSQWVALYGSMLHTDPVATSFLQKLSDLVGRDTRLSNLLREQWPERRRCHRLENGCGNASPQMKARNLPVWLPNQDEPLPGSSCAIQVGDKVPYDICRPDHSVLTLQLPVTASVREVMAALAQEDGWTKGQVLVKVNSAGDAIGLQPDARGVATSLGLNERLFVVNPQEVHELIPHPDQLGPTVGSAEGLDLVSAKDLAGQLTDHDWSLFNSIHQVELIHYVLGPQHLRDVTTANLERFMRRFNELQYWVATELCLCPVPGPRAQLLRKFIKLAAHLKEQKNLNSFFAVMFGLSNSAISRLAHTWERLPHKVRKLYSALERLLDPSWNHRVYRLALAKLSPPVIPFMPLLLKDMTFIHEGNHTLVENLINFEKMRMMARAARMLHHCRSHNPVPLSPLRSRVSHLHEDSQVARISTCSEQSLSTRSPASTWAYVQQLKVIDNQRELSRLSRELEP

As for `COC(=O)c1sccc1NS(=O)(=O)c1ccccc1[N+](=O)[O-]`, the Potency entry in assay [1], in assay [2] and in assay [4] was “inactive” in each case. In addition, the activation in assay [3] is -1.71% [at 17.1 µM, percent relative to cAMP agonist control]. Also, in assay [5], the activity change, negative = inhibition is -0.412% [at 30.8 µM].
Take `CN1C(=O)Cc2cc(S(=O)(=O)N3CCN(c4ccccc4F)CC3)ccc21`: the Potency entry in assay [1], in assay [2], in assay [3], in assay [4] and in assay [5] was “inactive” in each case.
Regarding `C=CCOc1ccc(C=NNc2ccc(S(=O)(=O)Nc3ccccc3C(=O)O)cc2[N+](=O)[O-])cc1OC`, the Potency in assay [1] is 7.57 µM (active). Also, the Potency entry in assay [2], in assay [3], in assay [4] and in assay [5] was “inactive” each time.
`CN(CCC#N)C(=O)COC(=O)c1c2c(nc3ccccc13)/C(=C/c1ccco1)CC2`: the Potency in assay [1] is 3.55 µM (active). Moreover, the Potency result in assay [2] and in assay [4] was “inactive” each time. Also, in assay [3], the activation was -0.614% [at 17.1 µM, percent relative to cAMP agonist control]. Besides, in assay [5], the activity change, negative = inhibition was -6.16% [at 30.8 µM].
Take `CCCCN(CCCC)S(=O)(=O)c1ccc(C(=O)Nc2sc3c(c2C(N)=O)CCN(CC)C3)cc1`: the Potency result in assay [1], in assay [2], in assay [3], in assay [4] and in assay [5] was “inactive” each time.
Take `CCOC(=O)C1=C(CSc2nc3ccccc3s2)NC(=O)NC1c1ccc(OC)cc1` (stereo not given): the Potency entry in assay [1], in assay [2], in assay [3] and in assay [5] was “inactive” in each case. For the same compound, the outcome in assay [4] was “inactive; activator; fitted 0.12 uM [at 12.7 µM]”.
`CS(=O)(=O)N1N=C(c2ccco2)CC1c1ccc(Cl)cc1Cl` (stereo not given): the Potency result in assay [1], in assay [2] and in assay [4] was “inactive” each time. In addition, the activation in assay [3] was 0.361% [at 17.1 µM, percent relative to cAMP agonist control]. Further, the activity change, negative = inhibition in assay [5] was 3.91% [at 30.8 µM].
With `O=C1CC(c2ccccc2)=C(c2ccccc2)C1`, the Potency entry in assay [1], in assay [2] and in assay [4] was “inactive” in each case. Moreover, the activation in assay [3] was -2.19% [at 17.1 µM, percent relative to cAMP agonist control]. Moreover, the activity change, negative = inhibition in assay [5] was 8.98% [at 30.8 µM].
Take `CC(=O)NC(C)c1nc2ccccc2n1Cc1ccccc1Cl` (stereo not given): the Potency entry in assay [1], in assay [2], in assay [3], in assay [4] and in assay [5] was “inactive” throughout.
Turning to `Cc1ccc2nc(N3C(=O)C(O)=C(C(=O)c4ccc(C)o4)C3c3cccc(O)c3)sc2c1` (stereo not given), in assay [1], the Potency was 37.9 µM (active). Further, the Potency result in assay [2], in assay [3], in assay [4] and in assay [5] was “inactive” each time.
Consider `COc1ccc(CCNC(=O)CSc2nc3nc(C)c(Cc4ccc(C)cc4)c(C)n3n2)cc1OC`, for which the Potency result in assay [1], in assay [2], in assay [3], in assay [4] and in assay [5] was “inactive” each time.
As for `Oc1ccc(NCc2ccccc2OCc2ccc(Cl)cc2)cc1`, the Potency in assay [1] is 75.7 µM (active). Besides, the Potency result in assay [2], in assay [3], in assay [4] and in assay [5] was “inactive” each time.
`CC1(C(=O)Nc2ccc(Cl)cc2)Cc2c(-c3cccc(C(N)=O)c3)ccnc2O1` (stereo not given): the Potency entry in assay [1], in assay [2] and in assay [4] was “inactive” each time. Also, the activation in assay [3] was 9.22% [at 17.1 µM, percent relative to cAMP agonist control]. Besides, the activity change, negative = inhibition in assay [5] is 3.15% [at 30.8 µM].
For the compound `COc1cc2c(-c3ccc4c(c3)OCO4)c(-c3ccsc3)oc(=O)c2cc1OC`, the Potency entry in assay [1], in assay [2] and in assay [4] was “inactive” throughout. Besides, in assay [3], the activation was 13.2% [at 17.1 µM, percent relative to cAMP agonist control]. For the same compound, the activity change, negative = inhibition in assay [5] was 10.4% [at 30.8 µM].
For `CCOc1c(S(=O)(=O)N2CCCC2)ccc(Cl)c1Cl`, the Potency entry in assay [1], in assay [2], in assay [3], in assay [4] and in assay [5] was “inactive” in each case.
Consider `COc1ccc(C(=O)Nc2ccc(-c3cc4ccccc4oc3=O)c(C)c2)cc1Br`, for which the Potency result in assay [1], in assay [2], in assay [3], in assay [4] and in assay [5] was “inactive” throughout.
With `CC(=O)NCCn1c(C)cc2ccccc21`, the Potency entry in assay [1], in assay [2] and in assay [4] was “inactive” in each case. For the same compound, the activation in assay [3] was 5.87% [at 17.1 µM, percent relative to cAMP agonist control]. Also, the activity change, negative = inhibition in assay [5] was -13.2% [at 30.8 µM].
As to `O=C(O)c1[nH]c2ccccc2c1C(c1cc(Br)ccc1O)c1c(C(=O)O)[nH]c2ccccc12`, the Potency in assay [1] is 39.8 µM (active). The Potency entry in assay [2] and in assay [4] was “inactive” in each case. Besides, the activation in assay [3] is 11.5% [at 17.1 µM, percent relative to cAMP agonist control]. Further, in assay [5], the activity change, negative = inhibition is -16.3% [at 30.8 µM].
Turning to `COc1ccc([N+](=O)[O-])cc1NC(=S)Nc1ccccc1`, the Potency entry in assay [1], in assay [2], in assay [3], in assay [4] and in assay [5] was “inactive” each time.
As for `O=C(/C=C/c1ccco1)Nc1cccc(C(=O)Nc2ccccc2C(=O)O)c1`, the Potency in assay [1] was 3.98 µM (active). Moreover, the Potency result in assay [2] and in assay [4] was “inactive” in each case. Besides, the activation in assay [3] was 3.49% [at 17.1 µM, percent relative to cAMP agonist control]. The activity change, negative = inhibition in assay [5] is 19% [at 30.8 µM].
Consider `Cc1cc(=O)n(Cc2cccc(Cl)c2)c2c1c(C)nn2C`, for which the Potency entry in assay [1], in assay [2], in assay [3], in assay [4] and in assay [5] was “inactive” in each case.
As for `CCN(CC)c1nc(C)nc2c1sc(=S)n2C`, the Potency result in assay [1], in assay [2], in assay [3], in assay [4] and in assay [5] was “inactive” throughout.
As to `CCc1cccc2c(C(=O)COC(=O)c3nccnc3N)c[nH]c12`, the Potency entry in assay [1], in assay [2], in assay [3], in assay [4] and in assay [5] was “inactive” in each case.

The values are drawn from PubChem BioAssay (NCATS).
